High-throughput results from PubChem.
3T3 cytotox – cytotoxic compounds in NIH 3T3 cells; AID 1345082; 94,000 compounds, 4.3% hits; Potency, µM (doses to about 96.7 µM), for inactives: top-dose activity change, negative = cytotoxicity, most hits filed as inhibitors; NIH 3T3 viability, CellTiter-Glo ATP luminescence, 48-72 h; further: on the % scale 0 is the no-effect control and ±100 the full control effect; nearly all actives have a fitted effect of over 55% in size
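Luminescent ATP readout (CellTiter-Glo, 10 min RT) after 48 or 72 hr compound exposure of NIH 3T3 cells seeded at 400 cells/well in 1536-well format; quantitative HTS.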
SNCA expr inhib – inhibitors of alpha-synuclein (SNCA) gene expression; HEK-293 SNCA-luciferase knock-in, luminescence, 24 h; Potency, µM (series often up to 57.2 µM), inactives show top-dose activity change, negative = inhibition, actives largely listed as inhibitors; 140,000 compounds, 0.17% hits; AID 1671194;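 further: plate controls were DMSO cells for no effect and cell-free wells for full effect; nearly all actives have a fitted effect of over 45% in size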
FLuc inh-1 – blocks purified firefly luciferase enzyme activity | 76,000 compounds, 2.5% hits | P08659 | Potency, µM (doses to about 115 µM), usual class: inhibitors | purified P. pyralis luciferase, luminescence, biochemical | AID 1347043; further: on the % scale 0 is the no-effect control and ±100 the full control effect; nearly all actives have a fitted effect of over 65% in size
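Biochemical qHTS: compound (6-point titration) added to 10uM D-luciferin plus 10uM ATP in Tris acetate pH 7.5 buffer with Mg, Tween-20 and BSA, then purified enzyme at 10nM; light output imaged.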
HEK293 tox – kills HEK 293 cells; HEK 293 viability, ATP luminescence (CellTiter-Glo), 48-72 h; Potency, µM (top dose mostly 115 µM), without a hit: top-dose activity change, negative = cytotoxicity, usual class: inhibitors; 94,000 compounds, 6.6% hits; AID 1345083; further: on the % scale 0 is the no-effect control and ±100 the full control effect; nearly all actives have a fitted effect of over 60% in size
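CellTiter-Glo luminescence (cellular ATP) was read after 48 or 72 hr of compound exposure at 37 degree Celsius. Cells were HEK 293 plated at 250 cells/well.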
NPR1 antag – antagonists of human natriuretic peptide receptor Npr1 | P16066 | HEK293 hNpr1 GloSensor cGMP, ANP-stimulated luminescence | Potency, µM (series often up to 46.3 µM), for the others: top-dose activity change, negative = inhibition, hits mostly inhibitors | AID 1347048 | 76,000 compounds, 1.6% hits; calls by dose curve; further: on the % scale 0 is the no-effect control and ±100 the full control effect; nearly all actives have a fitted effect of over 60% in size
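HEK293 cells stably expressing human Npr1 and cGMP GloSensor pGS-40F, loaded 2 h with 2% GloSensor reagent, given compound 30 min at room temperature. Luminescence read before and 20 min after 0.1 nM hNppA.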
HEK293 viab – counter-screen for SNCA expression inhibitors: cell viability | 150,000 compounds, 0.12% hits | Potency, µM (top dose mostly 57.1 µM), without a hit: at the highest dose activity change, negative = cytotoxicity, hits mostly cytotoxic | HEK-293-SNCA-luc viability, GF-AFC fluorescence, 24 h | AID 1671193;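 further: 0% = DMSO-treated cells and -100% = medium-only wells without cells; nearly all actives have a fitted effect of over 30% in size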
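HEK-293-SNCA-luc cells (1500/well) plated 24 h, then exposed 24 h to a dilution series; GF-AFC added 30 min at 37C, fluorescence 405/540 nm; normalised to medium-only and DMSO wells, Hill fit.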
FLuc SDR -ATP – firefly luciferase binding stabilization, ATP absent; shares compounds with FLuc inh-1; Purified FLuc-C-HiBiT, Nano-Glo HiBiT luminescence, no ATP; Potency, µM (titrated, usually from 32.7 µM), inactives show at the top dose activation (signal gain), most hits filed as activators; 1,300 compounds, 7.8% hits; further: nearly all actives have a fitted effect of over 55% in size
FLuc SDR ATP – firefly luciferase binding stabilization, ATP added; shares compounds with FLuc inh-1; 1,300 compounds, 8.7% hits; purified FLuc-C-HiBiT + ATP, HiBiT complementation luminescence; Potency, µM (series often up to 32.7 µM), for the others: at the top dose activation (gain of signal), actives largely listed as activators;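 further: signal reports ligand binding via conformational change of the enzyme rather than luciferase catalysis; % of control where 0% means no effect; nearly all actives have a fitted effect of over 55% in size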
FLuc inh-2 – inhibitors of firefly luciferase enzymatic activity; shares compounds with FLuc inh-1; purified FLuc-C-HiBiT enzyme, luciferin luminescence; Potency, µM (top dose mostly 32.7 µM), for the others: top-dose activity change, negative = inhibition, usual class: inhibitors; 1,300 compounds, 42% hits; AID 1963320; further: on the % scale 0 is the no-effect control and ±100 the full control effect; nearly all actives have a fitted effect of over 70% in size
Numbers without * were called inactive; i = inactive; ? = inconclusive; · = not tested or not shown; [ ] = another dose, or the depositor's remark. Compounds with a hit are over-represented: about 7.2% of the library has one in this group of screens. Unless noted, the call rests on the fitted dose curve; in most records, active means well fitted curve in the direction sought with a large enough effect; inconclusive means small, poorly fitted or top-dose-only effect, or another doubt; inactive means no such curve, though single readings can be large; an effect the other way counts as inactive or inconclusive. Potency means the concentration at half of the fitted maximal effect.

SMILES	3T3 cytotox	SNCA expr inhib	FLuc inh-1	HEK293 tox	NPR1 antag	HEK293 viab	FLuc SDR -ATP	FLuc SDR ATP	FLuc inh-2
O=C1CCC2(CCCO2)CCN1Cc1ccc(C(F)(F)F)c(F)c1 (configuration not stated)	?	-15%	i	?	0%	-6%	·	·	·
CCC(C)NC(=O)Cn1c(C)ccc(NC(=O)Nc2ccc(C)cc2)c1=O (configuration not stated)	?	20%	2µM*	?	-23%	-2%	3.1µM*	?	1.2µM*
CCOc1ccc(-c2cc(CCCC(=O)NCCc3ccc(SC)cc3)no2)cc1	·	?	·	·	·	-7%	15%	?	3.1µM*
O=C(CCC[C@@H]1[C@H]2CCCN3CCC[C@@H](CN1C(=O)C1CCC1)[C@@H]23)NCC1CC1	2%	10%	i	6%	1%	-3%	·	·	·
CC(=O)NCCC1CCN(C(=O)Nc2ccc(C)cc2)CC1	3%	?	8.9µM*	10%	-21%	6%	?	?	?
CCN1CCN(C(=O)c2cc(-c3ccc(C)cc3)cn2CC)CC1	?	-9%	i	?	1%	0%	·	·	·
Cc1ccc(NC(=O)Nc2ccc(C)n(CC(=O)NCC(C)C)c2=O)cc1	?	-9%	0.89µM*	?	-29%	8%	3.9µM*	?	1.1µM*
COc1ccc(S(=O)(=O)N2CCCN(C)c3ccccc32)cc1	?	7%	i	?	-11%	-18%	·	·	·
COc1cccc(C(=O)N2CCC(c3nn(-c4ccc(Cl)cc4)c(=O)[nH]3)CC2)c1	-25%	-21%	i	?	1%	-2%	·	·	·
CC(C)(C)c1ccc(C(=O)N2C[C@@H](CO)[C@H](c3ccncc3)C2)cc1	-8%	-13%	i	-5%	0%	4%	·	·	·
CCOc1ccc(-c2cc(CCCC(=O)NCCc3ccc(OCC)c(OCC)c3)no2)cc1	·	?	·	·	·	11%	13%	?	3.5µM*
CN(c1ccccc1)c1ccc2ncn(C3CC3)c(=O)c2n1	?	?	1.3µM*	?	16µM*	0%[87.6 µM]	18µM*	7.2µM*	5.7µM*
Cc1nc(CN2C(=O)OC3(CCN(C(=O)CCc4ccccn4)CC3)C2(C)c2ccccc2)cs1 (configuration not stated)	?	1%	i	2%	4%	5%	·	·	·
O=C([C@@H]1C[C@@H](O)[C@H](O)[C@@H]2NC(=S)N(c3ccc4c(c3)OCO4)[C@@H]21)N1CCOCC1	i	53%[87.6 µM]	5µM*	i	-12%[70.6 µM]	-17%[87.6 µM]	12%[49.3 µM]	?	?
CSCC(=O)Nc1nn(-c2ccc(F)cc2)c2cccc(N3CCOCC3)c12	?	69%	6.3µM*	?	?	?	23%	16%	?
Cn1cc(-c2ccc(Cl)cc2)cc1C(=O)O	?	28%	?	?	-4%	-5%	10%	10%	-15%
COc1ccccc1S(=O)(=O)NC1CCCN(C2CCCCCC2)C1 (configuration not stated)	-4%	2%	i	?	1%	4%	·	·	·
O=C(Nc1ccccc1)O[C@@H]1CO[C@H]2[C@@H]1OC[C@@H]2NC(=S)Nc1ccccc1	-18%[138 µM]	-17%[87.6 µM]	i	-26%[172 µM]	-5%[70.6 µM]	2%[87.6 µM]	·	·	·
